TRHR PAM: qHTS for Small Molecule Agonists and Allosteric Enhancers of Human TRH Receptor: Primary Screen for Enhancers; TRHR cells, fluo-8 calcium fluorescence, EC20 TRH enhancement; 0.66% of 360,000 active; Thyrotropin-releasing hormone receptor (Homo sapiens), P34981; AID 493056, 2011; enhancement, % at 2 µM; in the data active = enhancement above about 30%; also: 0% is about no effect
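TRHR-expressing cells loaded with fluo-8 calcium dye were read kinetically (ex 480/em 530) during compound addition, then stimulated with an EC20 of TRH (10 nM final). Enhancement of the Gq-mediated intracellular calcium response was scored.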
D1 potentiator: Potentiators of Human D1 Dopamine Receptor: qHTS | HEK293 TREx D1 cells, calcium flux, dopamine EC20 potentiation | potentiation, % at 10 µM | 0.036% of 360,000 active; in the data active = potentiation above about 30%; also: 0% is about no effect
Target sequence (P21728 whole entry, looked up): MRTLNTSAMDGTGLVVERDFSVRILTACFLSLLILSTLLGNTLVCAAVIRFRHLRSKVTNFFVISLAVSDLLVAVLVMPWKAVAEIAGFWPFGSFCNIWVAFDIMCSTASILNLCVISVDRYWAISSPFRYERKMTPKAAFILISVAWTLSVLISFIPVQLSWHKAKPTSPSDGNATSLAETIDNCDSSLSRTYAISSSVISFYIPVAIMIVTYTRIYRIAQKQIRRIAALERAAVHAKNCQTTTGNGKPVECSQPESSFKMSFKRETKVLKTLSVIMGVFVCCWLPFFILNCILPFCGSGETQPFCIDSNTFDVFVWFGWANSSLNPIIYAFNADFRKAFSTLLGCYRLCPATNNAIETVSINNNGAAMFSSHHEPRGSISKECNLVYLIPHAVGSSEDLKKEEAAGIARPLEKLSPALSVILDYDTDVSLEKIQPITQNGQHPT
TRHR ag: qHTS for Small Molecule Agonists and Allosteric Enhancers of Human TRH Receptor: Primary Screen for Agonists; activation, % at 2 µM; AID 493084, 2011; TRHR cells, calcium flux fluo-8, FDSS agonist mode; 0.18% of 360,000 active; also: 0% is about no effect
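Steps: seed TRHR cells overnight; add fluo-8 no-wash Ca dye, RT 30 min–1.5 h; record 10 s baseline; pin-transfer compounds; monitor fluorescence 1 cycle/s for the agonist window. Calcium increases flag candidate agonists.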
D1 antag: Antagonist of Human D 1 Dopamine Receptor: qHTS; D(1A) dopamine receptor (Homo sapiens), P21728; HEK293 TREx D1 cells, calcium flux, dopamine EC80; stronger effect = lower value; activity change, negative = inhibition, % at 10 µM; 3.2% of 360,000 active; AID 504652, 2011; in the data active = activity change below about -30%; also: % is scaled to controls: 0 for no effect and ±100 for the full control effect
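Antagonism measured as reduced calcium response to an EC80 dopamine addition following 180 s compound pre-read; cells were inducible HEK293 Trex D1 plated overnight at 30 C, read kinetically at 1 cycle/sec.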
D1 ag: Allosteric Agonists of the Human D1 Dopamine Receptor: qHTS | HEK293 T-REx D1 cells, calcium flux, agonist mode | activation, % at 2 µM | D(1A) dopamine receptor (Homo sapiens), P21728 | AID 504660, 2011 | 1% of 360,000 active; also: 0% is about no effect
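Tetracycline-induced HEK293 TREx D1 cells, force-coupled to calcium signalling, were dye-loaded with a no-wash calcium kit. Compound was pin-added after a 10 s baseline. Fluorescence was read kinetically at 1 cycle/s for 180 s, with calcium rises flagged as agonism.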
* hit, by the source's call; . = no result given. Most compounds without a hit are left out; they make up all but 4.6% or so of the library. Rule as the data show it, unless noted: active = activation above about 30%; inactive = the rest.

SMILES	TRHR PAM	D1 potentiator	TRHR ag	D1 antag	D1 ag
Cc1cc(NC(=O)C(=O)NCc2cccc(Cl)c2)no1	1	2	0	-33*	5
CC(Oc1ccc(Cl)cc1Cl)C(=O)Nc1ccc(N2CCN(C)CC2)cc1 (stereo unspecified)	7	-16	1	-60*	10
COCCNC(=O)CSc1nc(-c2ccc(C)cc2)nc2c1c(=O)n(C)c(=O)n2C	3	1	1	9	0
Cc1ccc(S(=O)(=O)N2CCCCC2)cc1C(=O)NCc1ccccn1	2	3	1	14	-3
O=C(c1cc(Cl)nc2ccccc12)N1CCN(S(=O)(=O)c2cccc(C(F)(F)F)c2)CC1	-13	-6	0	-33*	-1
CC(C)(C)C(=O)NC(NC(=O)C(C)(C)C)c1ccc([N+](=O)[O-])cc1	-1	-2	1	-32*	0
O=[N+]([O-])c1ccc(O)c(N=Cc2sc3ccccc3c2O)c1	-1	2	17	16	27
O=C(Nc1ccc2c(c1)OCO2)c1cnn2c(C(F)(F)F)cc(-c3ccco3)nc12	1	0	0	2	-1
O=C(NCCc1ccccc1)C1CCC(CNS(=O)(=O)c2ccc(Cl)cc2)CC1 (stereo unspecified)	-4	-7	0	-7	2
CN(C)c1cccc(C(=O)N/C=C/n2cnc3cc(C(F)(F)F)ccc32)c1	-7	5	0	-39*	0
O=C(Nc1cccc([N+](=O)[O-])c1)C1C2CCCCC21 (stereo unspecified)	-5	-1	1	-9	11
Cn1c2ccccc2c(=O)c2c(=O)n(C3CCCCC3)c(-c3cccs3)nc21	-13	-4	23	-32*	116*
O=C(O)c1ccc(-c2ccc(/C=N/Nc3ccc([N+](=O)[O-])cc3)o2)cc1	36*	0	123*	5	151*
Cc1cc(C)c(-n2nnnc2SCC(=O)c2cccs2)c(C)c1	-3	-4	1	-42*	7
COc1ccc(OC)c(S(=O)(=O)N2CCN(Cc3ccccc3)CC2)c1	31*	0	0	0	6
O=C(COC(=O)c1cc(S(=O)(=O)N2CCOCC2)c(Cl)cc1Cl)NC1CC1	0	1	0	23	2
O=C(Cc1ccccc1)Nc1ccnn1C1CCN(Cc2ccc(CO)o2)CC1	-5	-2	0	1	3
Cc1ccc(OCCCC(=O)NC2CCCCC2)cc1	5	-11	-1	-19	1
N/C(=N\OC(=O)COc1ccc2ccccc2c1)c1ccccn1	2	-5	1	-53*	7
O=S(=O)(NCc1c(Cl)cccc1Oc1ccccc1)c1ccc(F)cc1	-6	-4	4	-34*	29
CCN1CCc2c(sc(NC(=O)Nc3ccc(Cl)c(Cl)c3)c2C(N)=O)C1	-20	-2	159*	-8	418*
Cc1ccc(Cn2nnc(C(=O)Nc3cccc(C)c3C)c2N)cc1	-6	-6	13	-14	94*
CC(=O)N1CCCc2cc(S(=O)(=O)N3CCCC(C(=O)Nc4ccccc4C)C3)ccc21 (stereo unspecified)	2	-5	0	-37*	2
O=C(N/N=C/c1sc(=O)[nH]c1-[n+]1ccccc1)c1ccccc1[O-]	8	1	-1	1	-1
CCCSC(=S)c1c(C)[nH]n(-c2ccccc2)c1=O	0	-2	0	-11	35*
SMILES	TRHR PAM	D1 potentiator	TRHR ag	D1 antag	D1 ag
Cc1cccc(NC(=S)N2CCN(c3cc(C)ccc3C)CC2)c1	-4	-9	0	-35*	5
CC(C)(Oc1ccc(CCNC(=O)c2ccc(-c3ccccc3)o2)cc1)C(=O)O	-4	-8	0	-2	3
CC(=O)N1CCOc2cc(S(=O)(=O)Nc3c(C)cccc3C(C)C)c(Cl)cc21	3	4	0	14	-1
O=[N+]([O-])c1ccc(OCCCCN2CCCCC2)cc1	3	-3	-1	-1	8
C=CCn1c(SCc2ccc(OC)cc2)nnc1-c1cccnc1	-1	1	0	1	3
COc1cccc(CNC(=O)C2CCN(c3nnc(-n4c(C)ccc4C)s3)CC2)c1OC	-1	-2	-1	4	1
CC(=O)c1ccc(NC(=O)COc2ccccc2C(=O)Nc2ccc(C)cn2)cc1	2	-4	-1	.	-2
COc1cccc(/C=C/C(=O)OCC(=O)NCC2CCCO2)c1OC (stereo unspecified)	10	5	0	-34*	5
COc1cc2cc(Oc3ccc4ccc(=O)oc4c3)c(=O)oc2cc1OC(=O)/C=C/c1ccccc1	12	-7	-1	-62*	2
COc1cc(/C=N/O)cc(Cl)c1OC	0	0	0	38	89*
O=C(Nc1ccccc1C(=O)Nc1nnc(C(F)(F)F)s1)c1ccccc1Cl	-9	-3	2	-30*	26
COc1cc(Cl)c(NS(=O)(=O)c2ccc(-c3coc(C)n3)cc2)c(OC)c1	-4	-6	0	-28	15
CC(=O)c1ccc(N2CCN(S(=O)(=O)c3ccc4c(c3)C(C)(C)C(=O)N4)CC2)cc1	18	-1	0	-8	4
Cc1cc(C(=O)COC(=O)c2ccccc2O)c(C)n1CC1CCCO1 (stereo unspecified)	3	-5	0	-7	7
O=C(CSc1nc2ccccc2nc1Cc1ccc(Cl)cc1)N1CCN(c2ccccc2F)CC1	1	-1	0	5	4
COc1ccc(S(=O)(=O)N2CCN(CC(=O)Nc3ccc(Cl)c(C(F)(F)F)c3)CC2)cc1	2	-1	1	-12	10
CCCSc1ncc(Cl)c(C(=O)N2CCN(c3cccc(Cl)c3)CC2)n1	-6	2	0	-6	5
CCN(CC)CCCNC(=O)c1cc(Nc2ccc(OC)cc2OC)nc2ccccc12	-1	-9	0	-12	1
O=C(O/N=C1/CCCc2occc21)c1ccc(Cl)cc1Cl	6	3	-1	-33*	4
CCOc1ccc(NC(=O)Cn2nc(Cc3ccncc3)c3ccccc3c2=O)cc1	38*	-1	-2	-4	0
O=C(CSc1ccc(-c2ccc(F)cc2)nn1)N1CCCc2ccccc21	2	1	0	13	4
Cc1ccc(-n2ncc(C(=O)NCc3ccco3)c2C2CCN(C(=O)OC(C)(C)C)CC2)cc1	-1	-10	0	6	0
Cc1cc(C(=O)N/N=C/C(Cl)=C/c2ccccc2)c(C)o1	-6	-4	0	-33*	4

Source: PubChem
